Hit rate of the full screen: of about 96,000 compounds, about 19,000 (20%) were called active. A selection follows. Unmarked numbers belong to inactive results.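 Rule for the calls: active = blocking of liver enzyme CYP2C9 beyond about 50% at 5 µM (limit read from the data); inactive = the rest.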

For this assay, the target named is Cytochrome P450 2C9 (Homo sapiens) (UniProt P11712). Kind of assay: blockers of cytochrome P450 2C9 activity – biochemical, luminescence, ADME assay, primary screen (AID 777). Conditions: CYP2C9 Supersomes, luciferin-H conversion, at 5 µM, hits give high values.
Cytochrome P450 2C9 (Homo sapiens), sequence (P11712 whole entry, looked up): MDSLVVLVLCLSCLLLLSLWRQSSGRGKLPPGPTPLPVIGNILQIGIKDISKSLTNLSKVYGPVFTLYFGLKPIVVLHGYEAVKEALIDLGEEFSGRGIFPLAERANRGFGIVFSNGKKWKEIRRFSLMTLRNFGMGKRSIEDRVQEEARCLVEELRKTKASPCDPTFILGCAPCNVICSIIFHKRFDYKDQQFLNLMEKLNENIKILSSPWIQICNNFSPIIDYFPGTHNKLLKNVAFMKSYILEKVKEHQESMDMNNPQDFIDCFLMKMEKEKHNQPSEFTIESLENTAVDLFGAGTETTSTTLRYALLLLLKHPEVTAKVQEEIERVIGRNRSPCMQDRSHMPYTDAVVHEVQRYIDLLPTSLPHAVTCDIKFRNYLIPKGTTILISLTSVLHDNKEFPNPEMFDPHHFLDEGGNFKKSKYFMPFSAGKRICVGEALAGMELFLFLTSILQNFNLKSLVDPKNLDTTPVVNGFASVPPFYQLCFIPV
`CCOC(=O)c1c(C)c(C(=O)NCCc2ccc(S(N)(=O)=O)cc2)c(C)n1CC`: the inhibition is 16.4%.

Consider `COc1ccc(OC)c(C(=O)CSc2nnc(-c3cccs3)o2)c1`, for which the inhibition is 54.4% (active). On to `CN1C(=O)c2ccc(NC(=O)c3c(F)c(F)c(F)c(F)c3F)cc2C1=O`, for which the inhibition is -24%. As for `CC/C(=N/Nc1ccccc1)c1cnnc(SC)n1`, the figure is 59% (active). The result for `COc1ccc(NC(=O)Nc2ccc3nc(C)c(C)nc3c2)cc1` reads 18.7%; that for `Cc1ccc(C(=O)N2CCCCCC2)cc1Br`, -23.3%; that for `O=C1OC(c2ccc(Cl)cc2)=N/C1=C\c1cccnc1`, 18.2%. As for `COc1cccc(OC)c1C(=O)Nc1nnc(C(C)C)s1`, the inhibition is 20.1%. As for `CCN(c1ccccc1)S(=O)(=O)c1ccc(N)cc1`, the figure is -137%; as for `Cc1ccc2cc(CCNC(=O)c3ccc4c(c3)OCO4)c(=O)[nH]c2c1`, 31.9%. As for `O=[N+]([O-])c1ccc(NCCCN2CCOCC2)c(Cl)c1`, the figure is 6.4%; as for `O=c1c2c(nc3nc[nH]n13)CCC2`, -10.5%; as for `COc1cccc(-n2c(Cc3cc(=O)[nH]c(=O)[nH]3)nnc2SCC(=O)Nc2ccccc2)c1`, -48.2%. The result for `CCOC(=O)CCc1c(C)c2ccc(OCc3nn[nH]n3)c(C)c2oc1=O` reads 86.3% (active). As to `COc1ccc(CN(Cc2ccco2)S(=O)(=O)c2ccc(S(=O)(=O)N3CCCC3)cc2)cc1`, the inhibition was 39.9%. The result for `Cc1ccc(C(=O)N/N=C/c2sc(=O)n(Cc3cccc(C(=O)O)c3)c2Cl)cc1` reads 12.3%; that for `COc1ccc(/C(N)=N/OC(=O)Oc2ccccc2)cc1`, 21.5%; that for `CCC1(C)Cc2c(sc3nnn(CC(=O)Nc4ccc(Cl)cc4)c(=O)c23)CO1` (centres undefined), 49.3%.

Regarding `Fc1ccccc1/C=C1\CCCC2=C1Nc1ncnn1C2c1ccccc1F` (centres undefined), the inhibition is 43.9%.

Consider `COC(=O)c1ccc(Oc2nc(NC(C)C)nc(SC)n2)cc1`, for which the inhibition is 37.2%. As for `COc1ccc(OC)c(NC(=O)CSc2nc3cccnc3n2C)c1`, the figure is 7.6%. As for `CCOc1ccc(Nc2nc(Cc3nnc(SCC(=O)NC4CCCC4)n3C)cs2)cc1`, the figure is 65.6% (active). The result for `COc1ccc(S(=O)(=O)N2CCOCC2)cc1C(=O)Nc1nc2ccccc2s1` reads -3.9%; that for `COCCCNC(=O)c1ccc2c(c1)ncn2-c1ccccc1OC`, -38.2%; that for `FC(F)(F)c1cc(-c2cccs2)nc(NCc2ccco2)n1`, 60.7% (active). Take `O=C(NC1CCCCC1)C1c2ccccc2C(=O)N1Cc1ccco1` (centres undefined): the inhibition is 6.7%. With `CC(c1ccco1)N(C(=O)COc1ccccc1[N+](=O)[O-])c1ccccn1` (centres undefined), the inhibition was 8.1%.

For `O=C(CC1Nc2ccccc2NC1=O)Nc1ccccc1` (centres undefined), the inhibition is 6.5%. As for `O=C(c1ccc2c(c1)OCCO2)C1CCN(S(=O)(=O)c2cccc(F)c2)CC1`, the figure is -18.3%.

For `OC(COc1cccc(OCC(O)CN2CCCC2)c1)CN1CCCC1` (centres undefined), the inhibition is 15.5%. In the case of `C=CCN(N=Nc1cccc([N+](=O)[O-])c1)c1cccc([N+](=O)[O-])c1`, the inhibition is 46.4%. The result for `Cc1cc(=O)n(C)c(=O)n1CCCNc1ccccc1` reads 11.2%; that for `COc1ccc(OC)c(S(=O)(=O)N(C)CC(=O)N2CCN(c3ccccc3)CC2)c1`, 78.3% (active). As for `CSCCC(NC(=O)c1ccc(=O)n(C)n1)c1nc2ccccc2[nH]1` (centres undefined), the inhibition was 10.3%. With `CCn1c(Cc2ccccc2)nnc1SCc1nc2ccccc2c(=O)[nH]1`, the inhibition was -61.8%. The result for `O=S(=O)(NCc1cccnc1)c1ccc(Cl)nc1` reads 6.6%. The result for `CC1CN(Cc2nc3c(c(=O)n(C)c(=O)n3C)n2Cc2cccc(Cl)c2)CC(C)O1` (centres undefined) reads 28%. The result for `CCOc1cccc(NC(=O)C2CCCN(S(=O)(=O)c3ccc(OC)cc3)C2)c1` (centres undefined) reads 21.3%. On to `Cc1ccc(S(=O)(=O)Nc2ccc3ncccc3c2)cc1`, for which the inhibition was 84.1% (active). The result for `COC(=O)c1cc(NC(=O)CC2C(=O)NCCN2C(=O)c2ccc(F)cc2)cc(C(=O)OC)c1` (centres undefined) reads 46.6%; that for `CCn1c(-c2ccoc2C)n[nH]c1=S`, 2.9%; that for `CCOc1nc(-c2ccc(OC)cc2)ccc1-c1noc(-c2cc(OC)c(OC)c(OC)c2)n1`, 8.3%. The result for `O=C(Nc1nc2cc3c(cc2s1)OCCO3)c1cccc(S(=O)(=O)N2CCOCC2)c1` reads 50.9% (active).

Regarding `O=C(c1cccs1)N1CCCC(c2nc(-c3ccc(F)cc3)no2)C1` (centres undefined), the inhibition is 76.9% (active). As for `Cc1cc(OC(=O)c2c(Cl)cccc2Cl)nc(C)n1`, the figure is 2.9%; as for `CCOC(=O)C1CCN(C(=O)Nc2ccc(Cl)cc2)CC1`, 53.3% (active); as for `O=C(CSc1c2c(nc3ccc(Cl)cc13)CCCC2)NCc1ccco1`, 48.3%. The result for `O=C(c1ccco1)N1CCN(C(=O)C2CC(c3ccc(F)cc3)=NO2)CC1` (centres undefined) reads 5.7%; that for `Cc1cc(=O)oc(C)c1C(=O)Nc1cnc2ccccc2c1`, 10.5%.

In the case of `O=C(NCc1ccc2c(c1)OCO2)c1ccc2c(c1)C(=O)N(CC1CCCO1)C2=O` (centres undefined), the inhibition is 2.3%. As for `Cc1nn(C)c(Oc2ccccc2)c1CCNS(=O)(=O)c1ccc(F)cc1`, the figure is 49.8%; as for `Nc1nc(Br)c2ccccc2c1-c1ccc(F)cc1`, 2.2%; as for `CCOC(=O)/C(=C\c1ccc([N+](=O)[O-])cc1)C(=O)c1cc(C(C)=O)c(Nc2ccccc2)s1`, 76.2% (active). As for `Cc1ccccc1C(OCC(O)CN1CCCCC1CCO)c1ccccc1` (centres undefined), the figure is -0.6%; as for `O=C(O)CCC(=O)NCc1ccc2[nH]c3c(c2c1)CCCC3`, -5.1%; as for `COCc1cc(=O)[nH]c2cc(NC(=O)C(F)(F)F)c(C)cc12`, 13.9%.

With `Cc1nn(C(C)CC(=O)O)c(C)c1C` (centres undefined), the inhibition is -4.1%. Take `COc1ccc(-c2noc(CN(C)S(=O)(=O)c3ccc(C)cc3)n2)cc1`: the inhibition is 18.8%. As for `CCCS(=O)(=O)Nc1c(C(=O)O)[nH]c2ccccc12`, the figure is 33.7%; as for `CC(CO)N1CCS(=O)(=O)CC1` (centres undefined), -5.6%; as for `O=C(O)CCC(=O)N(Cc1cccs1)Cc1cccs1`, 31.5%. The result for `O=C(NCc1ccco1)c1ccc(Cn2c(=O)c3sccc3n(Cc3ccc(F)cc3)c2=O)cc1` reads 79.7% (active); that for `CC(NC(=O)c1cc(-c2ccccc2)on1)c1ccccc1` (centres undefined), -23.7%; that for `CCN(CC)Cc1csc2ccc(Br)cc12`, -14.3%. The result for `COc1ccc(-n2nc(C(=O)NCC(=O)Nc3cccc(C)n3)c3ccccc3c2=O)cc1` reads 23.8%. As to `CC(=O)N/C(=C/c1ccc(Cl)cc1)C(=O)NCCc1c[nH]c2ccccc12`, the inhibition was -168%. As for `Nn1c(SCC(=O)NC2CCCC2)nnc1-c1ccccc1F`, the figure is 8.6%. The result for `c1ccc(Nc2nc(-c3ccncc3)cs2)nc1` reads 92.9% (active). As to `CN(C)C(CNC(=O)CCCOc1ccccc1)c1ccco1` (centres undefined), the inhibition was 51.7% (active). As for `CSc1ccc(C#N)cc1NC(=O)c1cccc(Cl)c1`, the figure is 18.2%; as for `COc1ccc(-n2nnnc2SCC(=O)c2ccc(OC)c(OC)c2)cc1`, 45.6%; as for `Nc1nnnn1/N=C/c1cccs1`, -2%. The result for `COc1ccc(Cn2nnc3c(=O)[nH]c(C4CCN(C(=O)c5ccccc5Cl)CC4)nc32)cc1` reads 79.7% (active). As for `COc1ccccc1-c1nnc(SCC(=O)Nc2ccccc2)o1`, the figure is -62.2%; as for `O=C1CCCc2c1[nH]c1ccc(Br)cc21`, 19.2%.

Regarding `O=C(c1cc(-c2cccs2)on1)N1CCCCC1`, the inhibition is -21.4%. For `Cc1ccc2cc(CCNC(=O)c3c(-c4ccccc4Cl)noc3C)c(=O)[nH]c2c1`, the inhibition is 93.8% (active). The result for `CCc1c(C)[nH]c(=S)c(C#N)c1C` reads 16%. As for `CCN(CC)CCCNC(=O)c1cc(-c2cccc(Cl)c2)on1`, the figure is 10.4%; as for `CCOC(=O)N1CCN(C(=O)c2cc3c(-c4ccc(Cl)cc4)nn(C)c3s2)CC1`, 25.5%; as for `CC(=O)c1cccc(NC(=O)Nc2ccc(C)cc2)c1`, 17.7%. The result for `CC1CN(c2cc(=O)n(Cc3ccc(F)cc3)c(=O)[nH]2)CC(C)O1` (centres undefined) reads -11%. For `CC(C)C1N=C2c3ccccc3N=C(SCC(=O)c3ccc(O)c(O)c3)N2C1=O` (centres undefined), the inhibition was 51.3% (active). The result for `COc1ccc(N2C(=O)CCC(C(=O)Nc3ccccn3)C2c2ccc(OC)c(OC)c2)cc1` (centres undefined) reads 2.6%; that for `CCc1ccccc1NC(=O)CN(C)S(=O)(=O)c1ccc2c(c1)c(=O)n(C)c(=O)n2C`, -17.2%; that for `O=C(CN1C(=O)NC2(CCCC2)C1=O)Nc1ccc(F)c(F)c1F`, -34.9%. The result for `Clc1ccc(CSc2nnc([C@@H]3CCCN3)o2)cc1` reads 31.8%; that for `O=C(CSc1nnc(-c2cccnc2)n1Cc1ccco1)c1ccc(Cl)c(Cl)c1`, 81.6% (active); that for `Cc1ccc(S(=O)(=O)NCC(=O)N(CC(=O)NC(C)(C)C)Cc2cccs2)cc1`, -0.5%. As for `Cc1nc(CNS(=O)(=O)c2cccnc2)cs1`, the figure is 8.8%. On to `O=C(CN1C(=O)CC(c2ccccc2)=Nc2ccccc21)NC1CCCCC1`, for which the inhibition is 52.3% (active). As for `CCOC(=O)c1ccc(N2C(=O)CC(N(C)Cc3ccccc3)C2=O)cc1` (centres undefined), the figure is -9.5%; as for `Cc1ccc(C(=O)NNC(=O)c2cc3cc4ccccc4nc3s2)cc1`, 6.6%. The result for `CCOC(=O)c1c(C)[nH]c(C(=O)NCc2ccccc2OC)c1C` reads 78.3% (active); that for `COCc1nc2ccccc2n1Cc1ccccc1Br`, 14.7%. The result for `C=CCSc1nc2ccccc2[nH]1` reads -21%. As for `COc1ccccc1OCc1nc2ccccc2s1`, the inhibition is 51.7% (active). As for `Cc1ccc(C(c2nnnn2C(C)(C)C)N2CCc3ccccc3C2)cc1` (centres undefined), the inhibition is -5.7%. The result for `CCCc1[nH]nc2c1C(c1ccc(OC)c(Cn3nc(C)c(Br)c3C)c1)C(C#N)=C(N)O2` (centres undefined) reads 11.8%.

The term inhibition denotes the drop in the measured response relative to a control, in per cent.

For the origin of these results see PubChem BioAssay AID777 (Sanford-Burnham Center for Chemical Genomics, 2007).
